Holding throughout (assay): qHTS profiling for inhibitors of Plasmodium falciparum proliferation (AID 504749); note: nearly all actives have a fitted effect of over 60% in size
What all share (conditions): P. falciparum in erythrocytes, SYBR Green DNA, 72 h; series mostly up to 28.7 µM
Background: qHTS replaces the single test concentration by a dilution series.

The subject of one test is CP335. The gist of the method: (§1)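 Quantitative HTS: compounds pinned into medium, infected erythrocytes added (0.3% parasitemia, 2.5% hematocrit), 72 h culture at 37 C under 5% CO2. Saponin/Triton lysis with SYBR Green I, overnight RT, then fluorescence read.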
The next test concerns DFO2036. The gist of the method: as §1
For another test, the system named is DIV14. The gist of the method: as §1
The test system of the next test is DIV17. Put shortly: as §1
In a further test the test system is DIV30. Put shortly:
as §1

A further test concerns Dd2. Put shortly:
as §1

In the next test the test system is ECU. Put shortly:
as §1

Another test relates to FAB9. The gist of the method: as §1
The next test concerns GB4. The gist of the method: as §1
The subject of the next test is HB3. The gist of the method:
as §1

In the next test the test system is ICS. Put shortly:
as §1

Another test deals with JCK. The gist of the method: as §1
For another test, the system named is N140. The gist of the method:
as §1

The next test relates to P93_24. The gist of the method: as §1
A further test deals with P94_40. Put shortly:
as §1

A further test deals with PAD. Put shortly: as §1
The test system of another test is PC15. The gist of the method:
as §1

For the next test, the system named is PC26. The gist of the method: as §1
The test system of the next test is PC49. The gist of the method: as §1
For a further test, the system named is SC27B. The gist of the method:
as §1

Molecules are shown by their SMILES. Inconclusive results are not listed. Calls of active or inactive are those of the source. Calls come from the whole dose curve; as a rule, active = well fitted inhibition curve with a large enough effect; inconclusive = small, poorly fitted or top-dose-only effect; inactive = flat fitted curve, though single readings scatter.
Potency is the fitted concentration of half-maximal effect.

Regarding `CCCC(O)C(CC)CO` (stereo not given), the Potency result in the test with CP335, in the test on DFO2036, in the test on DIV14, in the test with DIV17, in the test with Dd2 and in the test on ECU was “inactive” throughout. In addition, the Potency entry in the test with FAB9, with GB4, with HB3, with ICS, with JCK and in the test with N140 was “inactive” each time. Besides, the Potency entry in the test with P93_24, in the test on P94_40, with PAD, with PC15, in the test with PC26 and with PC49 was “inactive” each time. Also, the Potency entry in the test with SC27B is “inactive”. In the test on DIV30, the result was inactive.

Consider `COc1ccc(NS(=O)(=O)c2ccc(N)cc2)nn1`, for which the Potency entry in the test with CP335, in the test with DFO2036, in the test with DIV14, in the test on DIV17, in the test with Dd2 and with ECU was “inactive” in each case. Besides, the Potency entry in the test with FAB9, with GB4, with HB3, in the test on ICS, with JCK and in the test on N140 was “inactive” each time. Further, the Potency result with P93_24, in the test on P94_40, with PAD, in the test with PC15, in the test on PC26 and in the test on PC49 was “inactive” each time. Further, the Potency entry in the test on SC27B is “inactive”. Besides, the call in the test with DIV30 was inactive.

As for `COc1ccccc1OC(=O)Oc1ccccc1OC`, the Potency result with CP335, in the test on DFO2036, with DIV14, with DIV17, in the test with Dd2 and in the test with ECU was “inactive” throughout. Also, the Potency result in the test on FAB9, with GB4, in the test on HB3, in the test with ICS, in the test with JCK and with N140 was “inactive” each time. For the same compound, the Potency result in the test with P93_24, in the test with P94_40, in the test on PAD, with PC15, in the test on PC26 and with PC49 was “inactive” each time. In addition, the Potency entry with SC27B is “inactive”. Besides, the compound was classed as inactive with DIV30.

`CC(=O)NCc1c(I)c(NC(C)=O)c(I)c(C(=O)O)c1I`: the Potency entry with CP335, in the test on DFO2036, with DIV14, in the test with DIV17, with Dd2 and in the test with ECU was “inactive” in each case. Moreover, the Potency entry in the test with FAB9, in the test with GB4, in the test with HB3, in the test on ICS, with N140 and in the test on P93_24 was “inactive” in each case. For the same compound, the Potency entry with P94_40, with PAD, with PC15, in the test on PC26 and with SC27B was “inactive” each time. In the test on DIV30, the compound was classed as inactive. The values for the Potency with JCK and in the test with PC49 were 11.2 µM (active) and 0.005 µM (active), respectively.

With `CN1C(C)(C)CCCC1(C)C`, the Potency entry with CP335, with DFO2036, in the test on DIV14, in the test with DIV17, in the test with Dd2 and in the test with ECU was “inactive” throughout. Moreover, the Potency entry in the test with FAB9, in the test on GB4, with HB3, in the test with ICS, in the test with JCK and with N140 was “inactive” throughout. Moreover, the Potency entry in the test on P93_24, in the test with P94_40, with PAD, with PC15, with PC26 and in the test on PC49 was “inactive” each time. Besides, in the test with SC27B, the Potency entry is “inactive”. The compound was called inactive in the test on DIV30.

As to `O=S1(=O)OC(c2ccc(O)cc2)(c2ccc(O)cc2)c2ccccc21`, the Potency entry in the test with CP335, in the test on DFO2036, with DIV14, with DIV17, with Dd2 and with ECU was “inactive” throughout. Moreover, the Potency result in the test with FAB9, in the test with GB4, with HB3, in the test on ICS, in the test on JCK and in the test with N140 was “inactive” each time. Moreover, the Potency entry with P93_24, in the test on P94_40, in the test on PAD, in the test with PC15, with PC26 and in the test on PC49 was “inactive” in each case. Besides, the Potency result in the test on SC27B is “inactive”. For the same compound, the compound was classed as inactive in the test with DIV30.

For `CCN(CC)CC1CCCCN1CC(=O)N1c2ccccc2C(=O)Nc2cccnc21` (stereo not given), the Potency result in the test on CP335, in the test on DFO2036, in the test with DIV14, in the test with DIV17, with Dd2 and in the test with ECU was “inactive” throughout. Also, the Potency entry with FAB9, in the test on GB4, in the test with HB3, in the test with ICS, in the test on JCK and in the test with N140 was “inactive” throughout. Moreover, the Potency result in the test with P93_24, in the test with P94_40, in the test with PAD, with PC15, in the test with PC26 and in the test with PC49 was “inactive” in each case. In addition, in the test with SC27B, the Potency result was “inactive”. Moreover, the call in the test on DIV30 was inactive.

Take `Cc1cc(=O)[nH]c(=S)[nH]1`: the Potency result with CP335, with DFO2036, with DIV14, with DIV17, in the test on Dd2 and with ECU was “inactive” each time. Also, the Potency result in the test on FAB9, with GB4, in the test with HB3, with ICS, in the test with JCK and in the test with N140 was “inactive” each time. Moreover, the Potency entry with P93_24, in the test on P94_40, with PAD, in the test with PC15, in the test with PC26 and with PC49 was “inactive” throughout. Moreover, in the test on SC27B, the Potency entry is “inactive”. In the test on DIV30, the call was inactive.

For `CC1CCc2cc(F)cc3c(=O)c(C(=O)O)cn1c23` (stereo not given), the Potency entry in the test on CP335, with DFO2036, in the test with DIV14, in the test with DIV17, in the test on Dd2 and in the test with ECU was “inactive” throughout. Also, the Potency result in the test with FAB9, with GB4, in the test with HB3, with ICS, with JCK and in the test with N140 was “inactive” in each case. Moreover, the Potency result in the test on P93_24, in the test on P94_40, in the test with PAD, with PC15, in the test with PC26 and in the test on PC49 was “inactive” throughout. Also, the Potency result in the test with SC27B was “inactive”. Further, the call in the test on DIV30 was inactive.

As to `CCCCCCCCCCCCCCCCN`, the Potency result in the test on CP335, in the test on DFO2036, in the test with DIV14, in the test with DIV17, with Dd2 and in the test on ECU was “inactive” throughout. Moreover, the Potency entry with FAB9, in the test with GB4, in the test with HB3, in the test on ICS, with JCK and in the test with N140 was “inactive” throughout. Moreover, the Potency result in the test with P93_24, in the test on P94_40, in the test with PAD, in the test on PC15, in the test with PC26 and with PC49 was “inactive” throughout. The Potency entry in the test on SC27B is “inactive”. Further, the compound was classed as inactive in the test on DIV30.

Regarding `CCc1nnc(NS(=O)(=O)c2ccc(N)cc2)s1`, the Potency result with CP335, in the test on DFO2036, in the test with DIV14, in the test on DIV17, with Dd2 and in the test on ECU was “inactive” throughout. Besides, the Potency entry with FAB9, in the test on GB4, in the test on HB3, with ICS, in the test with JCK and in the test on N140 was “inactive” throughout. The Potency result with P93_24, in the test with P94_40, in the test on PAD, in the test with PC15, with PC26 and with PC49 was “inactive” in each case. The Potency result in the test on SC27B is “inactive”. Further, the compound was called inactive in the test on DIV30.

Regarding `CCCCCC(N)=O`, the Potency result in the test on CP335, in the test on DFO2036, in the test on DIV14, in the test with DIV17, with Dd2 and with ECU was “inactive” throughout. For the same compound, the Potency result in the test on FAB9, with GB4, with HB3, in the test with ICS, in the test with JCK and in the test with N140 was “inactive” each time. The Potency result with P93_24, with P94_40, in the test with PAD, in the test with PC15, with PC26 and in the test on PC49 was “inactive” in each case. In addition, the Potency result with SC27B is “inactive”. In the test with DIV30, the compound was called inactive.

Take `NNC(=O)CP(=O)(c1ccccc1)c1ccccc1`: the Potency result with CP335, in the test on DFO2036, in the test with DIV14, in the test on DIV17, with Dd2 and with ECU was “inactive” throughout. For the same compound, the Potency entry in the test with FAB9, with GB4, in the test with HB3, in the test on ICS, in the test on JCK and in the test on N140 was “inactive” each time. Further, the Potency entry with P93_24, in the test with P94_40, with PAD, in the test with PC15, in the test with PC26 and with PC49 was “inactive” throughout. Further, the Potency result in the test on SC27B is “inactive”. The result with DIV30 was inactive.

Regarding `CC(=O)Nc1cccc(O)c1`, the Potency result in the test on CP335, in the test with DFO2036, in the test on DIV14, in the test on DIV17, in the test with Dd2 and in the test on ECU was “inactive” in each case. The Potency entry in the test on FAB9, in the test with GB4, with HB3, in the test with ICS, in the test on JCK and with N140 was “inactive” each time. In addition, the Potency entry with P93_24, in the test with P94_40, in the test on PAD, in the test on PC15, with PC26 and in the test on PC49 was “inactive” each time. The Potency result with SC27B was “inactive”. In addition, in the test on DIV30, the outcome was inactive.

Values taken from PubChem BioAssay (NCATS).
